In PubChem BioAssay AID528 (NMMLSC, 2006):
The campaign covered roughly 24,000 compounds. Fewer than 10 were called active. Not shown: some 9% with an inconclusive outcome.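 Rule for the calls: active = fluorescent ligand binding to cells raised by more than 40% of the manganese-induced maximum; inconclusive = compound's own fluorescence above 85% of the ligand control signal; inactive = the rest.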 The list is a sample of the results.

Each molecule was assayed against Integrin alpha-4 (Homo sapiens) (UniProt P13612) (assay: enhancers of LDV-FITC binding to VLA-4 integrin, primary screen, Jurkat cells, flow cytometry (AID 528;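 note: 0% = ligand binding without compound and 100% = manganese-stimulated maximal binding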)). Conditions: active compounds read high, screened at 10 µM (by protocol).
Integrin alpha-4 (Homo sapiens), sequence (P13612 whole entry, looked up): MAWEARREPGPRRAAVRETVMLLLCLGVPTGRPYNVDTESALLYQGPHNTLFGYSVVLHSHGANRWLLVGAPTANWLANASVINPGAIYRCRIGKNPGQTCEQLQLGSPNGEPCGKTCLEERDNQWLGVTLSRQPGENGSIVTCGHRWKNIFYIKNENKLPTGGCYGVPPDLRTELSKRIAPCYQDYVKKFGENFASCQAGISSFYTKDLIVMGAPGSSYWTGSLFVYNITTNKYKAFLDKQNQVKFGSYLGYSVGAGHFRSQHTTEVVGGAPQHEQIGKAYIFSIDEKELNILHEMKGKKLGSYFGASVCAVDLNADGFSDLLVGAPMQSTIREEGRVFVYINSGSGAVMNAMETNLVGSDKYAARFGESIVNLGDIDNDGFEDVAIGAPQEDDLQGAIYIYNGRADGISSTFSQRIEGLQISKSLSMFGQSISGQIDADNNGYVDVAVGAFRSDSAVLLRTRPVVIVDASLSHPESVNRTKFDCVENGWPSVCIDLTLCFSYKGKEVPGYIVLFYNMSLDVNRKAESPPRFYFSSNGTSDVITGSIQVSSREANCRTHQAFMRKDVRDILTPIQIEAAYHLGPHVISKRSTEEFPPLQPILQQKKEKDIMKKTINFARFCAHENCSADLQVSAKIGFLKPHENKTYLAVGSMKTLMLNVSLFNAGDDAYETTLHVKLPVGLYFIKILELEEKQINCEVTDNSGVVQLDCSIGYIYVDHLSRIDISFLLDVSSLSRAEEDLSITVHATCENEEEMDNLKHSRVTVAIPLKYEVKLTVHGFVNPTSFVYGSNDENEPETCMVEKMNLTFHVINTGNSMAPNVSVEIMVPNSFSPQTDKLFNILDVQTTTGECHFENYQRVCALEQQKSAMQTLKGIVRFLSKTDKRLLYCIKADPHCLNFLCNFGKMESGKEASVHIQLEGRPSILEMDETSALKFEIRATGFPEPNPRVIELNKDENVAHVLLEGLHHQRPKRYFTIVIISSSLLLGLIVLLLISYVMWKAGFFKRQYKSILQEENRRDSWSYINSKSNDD

activation, inactive:
CCOC(=O)CSc1nnc(NC(=O)c2cccc(S(=O)(=O)N3CCCCC3)c2)s1 0.5%
CCC(=O)c1ccc(OCC(O)CN2C(=O)NC(C)(C)C2=O)cc1 (stereo unspecified) -4%
Cc1ccc(-c2cc(C(F)(F)F)n3nc(C(=O)N4CCCC4)cc3n2)cc1 -1%
Cc1ccc(CNC(=O)CN2CCN(Cc3ccc(Cl)cc3)C2=O)cc1 -2%
CCn1c(SCC(=O)Nc2ccc3c(c2)OCCO3)nc2c(c1=O)SC(C)C2 (stereo unspecified) -4%
CS(=O)(=O)NCc1ccc(C(=O)NCc2ccccc2)cc1 1%
CCCC(=O)Nc1nnc(CC(=O)OCC)s1 -0.5%
O=C(CC1Oc2ccccc2NC1=O)NCCCN1CCN(Cc2ccccc2)CC1 (stereo unspecified) -1%
CCC1CCCCN1CCNS(=O)(=O)c1ccc2c(c1)CCN2C(C)=O (stereo unspecified) -4%
Cc1oc(-c2cccc(Cl)c2)[n+]([O-])c1C 8%
CCOC(=O)CN1C(=O)C(O)(CC(=O)c2ccccn2)c2ccccc21 (stereo unspecified) 4%
CCOc1ccc(S(=O)(=O)n2ccnc2)c2ccccc12 1%
Cn1c(=O)c2c(nc(N3CCCCCC3)n2CC(=O)c2ccc(Br)cc2)n(C)c1=O -1%
CCOc1ccc(OCC)c(NC(=O)C(NS(=O)(=O)c2ccc3c(c2)oc(=O)n3C)C(C)C)c1 (stereo unspecified) -2%
Cn1cccc1Cc1nnc(SCC(=O)NCc2ccc3c(c2)OCO3)n1CCc1ccccc1 -4%
Cn1c(=O)[nH]c(=O)c2c1nc(CN(Cc1ccccc1)Cc1ccccc1)n2CCN1CCOCC1 -6%
C=CCn1c(=N)n(CC(O)COc2ccc(OC)cc2)c2ccccc21 (stereo unspecified) 0%
CCOc1cc(C(=O)Nc2ncccn2)cc(OCC)c1OCC 11.5%
Cc1nnc(C)n1/N=C/c1ccc(C(C)C)cc1 -4%
N#CCCN1CCN(S(=O)(=O)c2ccc(S(=O)(=O)NC3CC3)cc2)CC1 1%
Cc1nnc(NC(=O)CCC(=O)N2CCC(C)CC2)s1 -0.5%
O=C(CCn1c(=S)[nH]c2ccccc2c1=O)NCCCN1CCCC1=O 5%
CC(=O)c1c(N)n(C)c(=O)n(C)c1=O 9%
CCCn1nnc2sc3c(c2c1=O)CCC(C)C3 (stereo unspecified) 4%
CC1CCCN(C(=O)c2ccc3c(c2)C(=O)N(CCC2=CCCCC2)C3=O)C1 (stereo unspecified) 0%
CCCCC(=O)N(c1ccc(OC)cc1)C1C=CS(=O)(=O)C1 (stereo unspecified) -1%
CCCCn1c(=S)[nH]c2ncccc2c1=O 1%
O=S1(=O)CC(NCc2ccccc2)C(Nc2ccc(Cl)cc2)C1 (stereo unspecified) -8%
CCCCCCn1c(CN2CCCCC2)nc2c1c(=O)n(C)c(=O)n2C -6%
COc1ccccc1C(=O)N1CCN=C1SCc1cccnc1 2%
Cc1ccc(S(=O)(=O)N2C3C=CC(C3)C2C(=O)O)cc1 (stereo unspecified) 5%
COc1cccc(N(C(=O)c2ccn[nH]2)C2(C(=O)Nc3c(C)cccc3C)CCCCC2)c1 3%
CCOC(=O)C1CCN(C(=O)C2CCN(S(=O)(=O)N3CCCC3)CC2)CC1 6%
COc1ccc(-c2nc(CS(=O)CC(=O)NCc3cccnc3)c(C)o2)cc1OC (stereo unspecified) 3%
Cc1noc(C)c1S(=O)(=O)N1CCCC(C(=O)Nc2nccs2)C1 (stereo unspecified) 0%
CCN(CC)S(=O)(=O)N1CCC(C(=O)NC(C)CCc2ccccc2)CC1 (stereo unspecified) 3%
COc1cccc(-n2c(Cc3cc(=O)[nH]c(=O)[nH]3)nnc2SCC(=O)Nc2ccccc2)c1 5%
Cc1cccc(N2C(=O)SC(N(CC(=O)O)c3cccc(C)c3)C2=O)c1 (stereo unspecified) 7%
CCN(Cc1ccccc1)C(=O)CSc1nc(C)cc2c1C(=O)OC2 -9%
CCOc1ccc(CNC(=O)C2CCC(=O)N2C2CCCC2)cc1OC (stereo unspecified) -7%
O=C(CN1CCN(S(=O)(=O)c2ccc(F)cc2)CC1)Nc1ccccc1F -1%
COc1ccc(OC)c(N=Cc2c(O)[nH]c3ccccc23)c1 8%
O=C1c2cccnc2C(=O)N1Cc1cccs1 0%
COc1ccccc1CNC(=O)CCn1c(=O)sc2ccccc21 5%
CSCCC(NC(=O)C1CCC(C)CC1)C(=O)NCc1ccco1 (stereo unspecified) 3%
CC(=O)c1c(C)c[nH]c1C 3%
CCOC(=O)c1cnc(-n2nc(C)cc2C)nc1Nc1cccc(C(C)=O)c1 0%
CCOc1cc(/C=N/n2cnnc2)c(Br)cc1O 9%
CC1CN(C(=O)c2ccc3c(c2)OCO3)OC(c2ccccc2)O1 (stereo unspecified) 4%
CCOC(=O)N1CCN(C(=O)c2n[nH]c(=O)c3ccccc23)CC1 -9%
CCOC(=O)N1CCN(S(=O)(=O)c2cc3c(cc2C)NC(=O)CO3)CC1 -8%
Cc1oc(-c2ccccc2F)nc1CS(=O)(=O)CC(=O)NCCCN(C)C1CCCCC1 -7%
O=C(NCc1cccnc1)c1ccc(CS(=O)(=O)c2ccc(Br)cc2)o1 3%
CCOC(=O)c1ccc(-n2c(C)nc3c(cnn3-c3ccccc3C)c2=O)cc1 -2.3%
CCOc1cc2[nH]c(=O)n(CCC(=O)NCc3ccc(OC)cc3)c(=O)c2cc1OCC 1%
COc1ccccc1NC(=O)CN1CCN(S(=O)(=O)c2ccc(Br)cc2)CC1 1%
O=C(O)CCC(=O)Nc1ccc(N2CCOCC2)cc1 2%
S=C1SCN(CCN2CCOCC2)CN1Cc1ccccc1 -3%
Cc1ccc(S(=O)(=O)NCCN2CCOCC2)cc1C -2%
CN1CCCc2cc(C#N)c(=O)[nH]c21 -3%
CCN1CCN(c2ncnc3c2oc2nc(C)c4c(c23)CC(C)(C)OC4)CC1 9%
CCOc1ccc(NC(=O)CC2NCCNC2=O)cc1 (stereo unspecified) 0.7%
O=C(CN1CCOCC1)N1CCCc2c1c(=O)oc1ccc(OCc3ccccc3)cc21 -5%
Cc1ccc2nc3n(c(=O)c2c1)CCC3 5%
CCOC(=O)Cn1c(N)c(C(=O)OC)sc1=S -9%
CCOc1ccc(/C(O)=C2/C(=O)C(=O)N(Cc3cccnc3)C2c2ccc(N(C)C)cc2)c(C)c1 (stereo unspecified) -4%
CCOC(=O)C1CCN(C(=O)C2CCN(S(=O)(=O)CC)CC2)CC1 0%
Cn1nnnc1SCc1cc(=O)[nH]c2ccccc12 -4%
O=C(CC(NCCN1CCOCC1)C(=O)O)Nc1cccc(Cl)c1 (stereo unspecified) 5%
CC(=O)Nc1cc(C(=O)O)ccc1S(=O)(=O)c1ccc(Cl)cc1 5%
O=C(c1ccc(=O)[nH]c1)N(Cc1ccco1)C1(C(=O)NC2CCCCC2)CCCCC1 8%
COC(=O)c1cc(S(=O)(=O)NC2CCN(Cc3ccccc3)CC2)cn1C 12%
CC(c1ccco1)N(C(=O)c1ccc(S(=O)(=O)N2CCCCC2)cc1)c1ccccn1 (stereo unspecified) -5%
O=C1CC(c2cccc(F)c2)C2=C(CCCC2=O)N1 (stereo unspecified) 0%
Cc1nc(NC(=O)C23CCC(C)(C(=O)O2)C3(C)C)sc1C (stereo unspecified) 2%
CC1Cc2nc(SCC(=O)Nc3ccccc3F)n(C)c(=O)c2S1 (stereo unspecified) -5.7%
Cc1ccc(C)c(NS(=O)(=O)c2cc(Br)cnc2N)c1 -9%
O=C1CC(c2cccc(Br)c2)C2=C(CCCC2=O)N1 (stereo unspecified) -3%
COc1cccc(NC(=O)Cn2cnc3sc(C)c(S(=O)(=O)N4CCN(C)CC4)c3c2=O)c1 1%
CCOC(=O)CSc1nnc(CNC(=O)c2cccs2)n1-c1ccccc1 -4%
O=C1N=C(N2CCOCC2)CS1 5%
C=CCOC(=O)C1=C(C)OC(N)=C(C#N)C1c1ccc(F)cc1 (stereo unspecified) -2.5%
CCOC(=O)c1ccc(Nc2cc(C)nc3nc(C)nn23)cc1 5%
COCCCNC(=O)CCc1nc2cccnc2n1Cc1ccc(OC)cc1 4%
COc1cccc(Oc2ccc(N)cc2)c1 8%
CCCN1CCN(C(=O)Cn2ncc3ccccc32)CC1 5%
Cc1cccc(N2CCN(C(=O)C3CCN(S(=O)(=O)c4cnc[nH]4)CC3)CC2)c1C 0%
COc1cccc(NC(=O)C2CCCN2C(=O)OCc2ccccc2)c1 (stereo unspecified) -5%
CC(=O)c1c(C)[nH]c(C(=O)NCCCN2CCCC2)c1C 1%
COc1cc2[nH]c(=S)n(CCN3CCCCC3C)c(=O)c2cc1OC (stereo unspecified) -3%
Cn1c(=O)cc(OCCCC(=O)N2CCN(c3ccccn3)CC2)c2ccccc21 -10%
Cc1cccn2c(=O)c3cc(C(=O)NCc4ccccn4)n(C)c3nc12 -2%
Cc1nc(SCC(=O)Nc2cc(C)on2)c2c3c(sc2n1)CCCC3 -3.5%
COc1ccc(C(=O)N(CCN2CCOCC2)CC(=O)NC2CCCC2)cc1OC 6.5%
O=C(CN1CCOc2ccccc21)N1CCC(Cc2ccccc2)CC1 -1%
CCOC(=O)CSc1nnc(CNC(=O)Cc2ccccc2)n1-c1ccccc1OC -3%
CC1CCC(NS(=O)(=O)c2ccc3c(c2)n(C)c(=O)c(=O)n3C)CC1 (stereo unspecified) 6%
COc1cc(OC)cc(-c2nc3nc(C)c(CCC(=O)NCc4ccco4)c(C)n3n2)c1 -2.7%
Cc1cc(C)nc(-n2nc(C)cc2NC(=O)c2ccc(Br)o2)n1 1.5%
Cc1nc2ccc(NC(=O)N3CCC(c4ccccc4)C3)cc2nc1C (stereo unspecified) -3%
O=C(CNS(=O)(=O)c1ccc(Br)s1)NCc1ccc2c(c1)OCO2 -4%
